The values that follow come from PubChem BioAssay (NCI).

Test systems include NCI-H23 lung; NCI-H226 lung; NCI-H322M lung; HOP-62 NSCLC; NCI-H460 lung; NCI-H522 lung; A549/ATCC NSCLC; 786-0 renal; COLO 205 colon; DU-145 prostate.
What all share (assay): NCI-60 one-dose screen, 48 h (100 = growth as untreated, 0 = no growth, -100 = all killed)
What all share (conditions): 10 µM

Molecules are shown by their SMILES. This is part of a sample that, as a whole, favours compounds with a hit. Of some 83,000 tested, about 20% had one in any assay.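 Method: cells in 96-well plates; compound added at one concentration; 48 h incubation; percent growth measured; values under 10 scored active.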 Unmarked numbers belong to inactive results. Activity calls are given as the source filed them.

Take `O=S(=O)(NCCNc1nccc(-c2c(-c3ccc(F)cc3)nc3sccn23)n1)c1ccc2ccccc2c1`: the growth in the test on NCI-H23 lung is 90.8%; in the test with NCI-H226 lung it was 92.7%; in the test with NCI-H322M lung, 73%; in the test on HOP-62 NSCLC, 88.5%; with NCI-H460 lung, 55%; in the test with NCI-H522 lung it was 75.5%. For the same compound, the growth was 43.8% in the test on A549/ATCC NSCLC, 89.4% in the test on 786-0 renal, 57.4% with COLO 205 colon and 78.8% in the test on DU-145 prostate.

As for `COc1ccc(C2=NN(C(=O)c3ccc(S(C)(=O)=O)cc3)C(c3ccc(OC)c(OC)c3)C2)c(OC)c1` (stereo not given), the growth with NCI-H23 lung was 104%; in the test on NCI-H226 lung it was 85.5%; in the test with NCI-H322M lung, 93.9%; in the test on HOP-62 NSCLC it was 74.4%; in the test with NCI-H460 lung it was 107%; with NCI-H522 lung, 86.6%. The growth is 91.7% in the test on A549/ATCC NSCLC, 99.8% in the test on 786-0 renal, 111% with COLO 205 colon and 98% in the test on DU-145 prostate.

For the compound `O=C1ON=[N+](c2ccc(Cc3ccc([N+]4=NOC(=O)C4CN4CCOCC4)cc3)cc2)C1CN1CCOCC1` (stereo not given), the growth with NCI-H23 lung is 62.1%; with NCI-H226 lung, 85.5%; in the test on NCI-H322M lung, 82.5%; in the test on HOP-62 NSCLC, 77%; in the test on NCI-H460 lung, 82.9%; in the test with NCI-H522 lung, 37%. Moreover, the growth in the test on A549/ATCC NSCLC is 69.1%; with 786-0 renal, 74%; with COLO 205 colon it was 99.9%; with DU-145 prostate, 101%.

Regarding `O=c1cc(-c2ccccc2)[nH]n1-c1nc2ccccc2[nH]1`, the growth in the test on NCI-H23 lung was 56.1%; with NCI-H226 lung, 67.7%; with NCI-H322M lung, 49.9%; with HOP-62 NSCLC it was 48%; in the test on NCI-H460 lung it was 20.7%; with NCI-H522 lung, 21.6%. In addition, the growth in the test on A549/ATCC NSCLC is 30.7%; in the test with 786-0 renal, 50.1%; in the test with COLO 205 colon, 106%; with DU-145 prostate, 61.1%.

With `C#Cc1ccc(-n2c(/C=C/c3ccc(O)cc3)nc3ncccc3c2=O)cc1`, the growth in the test with NCI-H23 lung was 82.8%; in the test on NCI-H226 lung, 58.7%; in the test on NCI-H322M lung, 86.4%; with HOP-62 NSCLC, 59.4%; in the test on NCI-H460 lung, 92%; with NCI-H522 lung it was 0.111% (active). Moreover, the growth with A549/ATCC NSCLC was 53.5%; with 786-0 renal, 62.6%; with COLO 205 colon, 110%; with DU-145 prostate, 81.8%.

For the compound `COc1ccc(C(=O)/C=C/c2cc(-c3cc(OC)c(OC)c(OC)c3)n[nH]2)cc1`, the growth with NCI-H23 lung was 87.3%; with NCI-H226 lung, 53.3%; with NCI-H322M lung it was -6.79% (active); with HOP-62 NSCLC, 17.6%; with NCI-H460 lung, 2.79% (active); with NCI-H522 lung, -0.12% (active). In addition, the growth was 34.5% in the test on A549/ATCC NSCLC, 10.4% in the test with 786-0 renal, 30.5% in the test with COLO 205 colon and 26.3% in the test on DU-145 prostate.

Take `Cc1occc1-c1nnc(SCC(=O)c2ccc(NC(=O)CC(C)C)cc2)o1`: the growth was 110% with NCI-H23 lung; 109% in the test on NCI-H226 lung; 106% in the test on NCI-H322M lung; 99.6% with HOP-62 NSCLC; 108% in the test with NCI-H460 lung; 81.9% in the test with NCI-H522 lung. The growth in the test on A549/ATCC NSCLC is 87.7%; in the test on 786-0 renal, 96.3%; with COLO 205 colon, 110%; in the test on DU-145 prostate it was 109%.

Turning to `CCCCOC(=O)Oc1ccc(C(=O)Oc2ccc(OCC)cc2)cc1`, the growth was 99.9% in the test with NCI-H23 lung; 92.7% with NCI-H226 lung; 98.6% in the test with NCI-H322M lung; 113% in the test on HOP-62 NSCLC; 106% with NCI-H460 lung; 82.7% with NCI-H522 lung. The growth in the test with A549/ATCC NSCLC was 85.6%; in the test on 786-0 renal it was 96.7%; in the test with COLO 205 colon it was 118%; in the test with DU-145 prostate it was 97.7%.

For the compound `C[N+](C)(C)c1ncnc2nc[nH]c12`, the growth with NCI-H23 lung is 93.8%; with NCI-H226 lung, 99.1%; with NCI-H322M lung, 67%; in the test on HOP-62 NSCLC it was 98%; in the test on NCI-H460 lung, 104%; with NCI-H522 lung, 97.1%. Moreover, the growth in the test on A549/ATCC NSCLC is 108%; in the test with 786-0 renal it was 89.8%; in the test on COLO 205 colon it was 104%; with DU-145 prostate, 116%.

Consider `COc1cccc(Cn2c(-c3nonc3N)nc3ccccc32)c1`, for which the growth with NCI-H23 lung was 24.2%; in the test on NCI-H226 lung, 49.2%; in the test with NCI-H322M lung, 38.8%; with HOP-62 NSCLC, 29.9%; in the test on NCI-H460 lung, 6.52% (active); in the test with NCI-H522 lung it was -18.4% (active). For the same compound, the growth is 16.4% in the test with A549/ATCC NSCLC, 36.9% in the test on 786-0 renal, -53.3% (active) with COLO 205 colon and 4.99% (active) in the test with DU-145 prostate.

For the compound `O=C(O)c1ccc(P(=O)(O)O)c([N+](=O)[O-])c1`, the growth in the test on NCI-H23 lung is 115%; in the test on NCI-H226 lung it was 94.4%; in the test with NCI-H322M lung it was 102%; in the test on HOP-62 NSCLC, 101%; in the test on NCI-H460 lung, 103%; in the test on NCI-H522 lung, 99.1%. Also, the growth in the test with A549/ATCC NSCLC is 93%; in the test with 786-0 renal it was 110%; in the test on COLO 205 colon, 112%; in the test with DU-145 prostate, 108%.

For the compound `C=C1c2c(C)nn(-c3ccc(OC)cc3)c2N(C)C23C[C@@H]1C1(C)c4c(C)nn(-c5ccc(OC)cc5)c4N(C)C(C)(C[C@H]12)C3` (stereo not given in full), the growth with NCI-H23 lung is 33.7%; in the test on NCI-H226 lung, 48.7%; in the test on NCI-H322M lung, 62.4%; in the test on HOP-62 NSCLC, 59.9%; in the test on NCI-H460 lung, 6.82% (active); in the test on NCI-H522 lung, 47.4%. The growth in the test with A549/ATCC NSCLC was 15.4%; in the test with 786-0 renal, 54.3%; with COLO 205 colon it was 23.6%; in the test with DU-145 prostate it was 56.2%.

Turning to `Cc1ccc(S(=O)(=O)Oc2ccc3c4c(c(=O)oc3c2)CCCCC4)cc1`, the growth with NCI-H23 lung is 62.9%; in the test with NCI-H226 lung, 55.9%; in the test with NCI-H322M lung, 95.1%; with HOP-62 NSCLC, 81%; with NCI-H460 lung, 37.2%; with NCI-H522 lung it was 57.9%. Further, the growth in the test with A549/ATCC NSCLC is 40.9%; in the test with 786-0 renal it was 66.6%; with COLO 205 colon, 28.5%; in the test on DU-145 prostate it was 87.8%.
